Experimental data: PubChem BioAssay (Tox21)
Records with an inconclusive call do not appear. Active and inactive are the calls of the source. Unless noted, calls come from the whole dose curve; as a rule, active = well fitted curve in the direction sought with a large enough effect in the repeat runs; inconclusive = weak or mixed curves; inactive = no such curve, though single readings can be large; an effect the other way counts as inactive or inconclusive.

What was measured:
[1] = qHTS assay to identify small molecule antagonists of the estrogen related receptor (ERR) signaling pathway from Tox21 library - cell viability counter screen (AID 1224834); note: nearly all actives have a fitted effect of over 30% in size; note: potency is the fitted concentration of half-maximal effect
How it was run: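 CellTiter-Fluor fluorescence measured; ERR cells; 17.5 h compound incubation at 37 C; 30 min reagent step.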

[2] = target: Luciferin 4-monooxygenase (Photinus pyralis) (UniProt P08659); assay: qHTS assay to identify small molecule inhibitors of firefly luciferase (AID 1224835); note: series mostly up to about 120 µM; nearly all actives have a fitted effect of over 25% in size
Sequence of Luciferin 4-monooxygenase (Photinus pyralis) (P08659 whole entry, looked up): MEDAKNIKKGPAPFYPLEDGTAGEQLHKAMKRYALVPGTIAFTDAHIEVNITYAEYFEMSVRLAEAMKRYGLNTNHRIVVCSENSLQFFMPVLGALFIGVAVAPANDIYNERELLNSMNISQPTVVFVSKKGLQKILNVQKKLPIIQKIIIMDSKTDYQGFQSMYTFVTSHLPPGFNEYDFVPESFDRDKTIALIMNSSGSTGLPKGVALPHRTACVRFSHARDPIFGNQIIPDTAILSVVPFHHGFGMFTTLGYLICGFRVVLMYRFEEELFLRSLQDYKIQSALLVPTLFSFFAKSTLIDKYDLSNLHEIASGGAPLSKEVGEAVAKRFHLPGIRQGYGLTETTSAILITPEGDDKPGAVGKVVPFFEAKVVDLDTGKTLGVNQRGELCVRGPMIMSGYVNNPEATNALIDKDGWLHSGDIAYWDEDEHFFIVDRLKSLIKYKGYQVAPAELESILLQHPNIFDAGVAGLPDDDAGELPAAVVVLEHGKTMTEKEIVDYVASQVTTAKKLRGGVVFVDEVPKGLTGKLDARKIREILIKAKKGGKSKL
How it was run: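 Quantitative HTS format; KM concentrations of both substrates. Purified P. pyralis FLuc activity quantified from luminescence images.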

[3] = qHTS assay to identify small molecule agonists of the constitutive androstane receptor (CAR) signaling pathway - cell viability counter screen (AID 1224836); note: series mostly up to about 92 µM; nearly all actives have a fitted effect of over 45% in size
How it was run: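 Fluorescence from CellTiter-Fluor indicates live cells after 23 h exposure. The human hepatoma line expresses hCAR and a CYP2B6-2.2kb reporter. Incubation medium contains 0.75 uM PK11195 (final).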

[4] = target: Nuclear receptor subfamily 1 group I member 3 (Homo sapiens) (UniProt Q14994); assay: qHTS assay to identify small molecule antagonists of the constitutive androstane receptor (CAR) signaling pathway (AID 1224838);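 note: HepG2 cells stably expressing hCAR with CYP2B6 luciferase reporter stimulated by CITCO; nearly all actives have a fitted effect of over 40% in size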
Sequence of Nuclear receptor subfamily 1 group I member 3 (Homo sapiens) (Q14994 whole entry, looked up): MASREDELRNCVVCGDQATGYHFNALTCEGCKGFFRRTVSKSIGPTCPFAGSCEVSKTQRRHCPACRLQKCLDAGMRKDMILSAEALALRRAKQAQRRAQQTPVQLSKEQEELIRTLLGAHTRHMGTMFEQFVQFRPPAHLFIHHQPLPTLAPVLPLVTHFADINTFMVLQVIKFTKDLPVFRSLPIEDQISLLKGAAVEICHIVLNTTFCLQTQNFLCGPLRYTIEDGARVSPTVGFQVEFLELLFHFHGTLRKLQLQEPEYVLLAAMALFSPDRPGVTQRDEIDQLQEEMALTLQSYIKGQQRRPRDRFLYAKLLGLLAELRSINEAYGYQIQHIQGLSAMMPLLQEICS
How it was run: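 Reporter luminescence was quantified after 24 h exposure of hCAR/CYP2B6-2.2kb double-stable HepG2 cells to compounds at 15 concentrations in the presence of 50 nM CITCO final.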

[5] = target: Nuclear receptor subfamily 1 group I member 3 (Homo sapiens) (UniProt Q14994); assay: qHTS assay to identify small molecule agonists of the constitutive androstane receptor (CAR) signaling pathway (AID 1224839);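 note: HepG2 cells stably carrying human CAR and a CYP2B6 luciferase reporter; series mostly up to about 92 µM; nearly all actives have a fitted effect of over 15% in size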
How it was run: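 Stable hCAR/CYP2B6-2.2kb HepG2 line in DMEM with 10% FBS; compounds (15 concentrations) and 0.75 uM PK11195 final, 24 h at 37 C/5% CO2, then ONE-Glo luminescence after 30 min.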

[6] = qHTS assay to identify small molecule antagonists of the estrogen related receptor signaling pathway with the pleiotropic PPARgamma coactivator (PGC) from Tox21 10K library - cell viability counter screen (AID 1224840; active = well fitted cell-killing curve with a large enough effect in the repeat runs, not every such curve was filed as active; note: nearly all actives have a fitted effect of over 40% in size)
How it was run: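 Here the PGC/ERR cells serve as a cytotoxicity control: they are exposed to compounds for 17.5 hours at 37 C, and live-cell signal is quantified using CellTiter-Fluor fluorescence.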

[7] = qHTS assay to identify small molecule antagonists of the constitutive androstane receptor (CAR) signaling pathway - cell viability counter screen (AID 1224837); note: series mostly up to about 92 µM; nearly all actives have a fitted effect of over 45% in size
How it was run: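 Using CellTiter-Fluor, viability is scored in HepG2 cells stably carrying hCAR and a 2.2kb CYP2B6 reporter after 23 hr compound exposure across 15 concentrations, with CITCO present at 50 nM.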

[8] = qHTS assay to identify small molecule antagonists of the estrogen related receptor signaling pathway with the pleiotropic PPARgamma coactivator (PGC) from Tox21 10K library (AID 1224841; call rule not given here; note: series mostly up to about 92 µM; actives are mostly falling curves and most rising ones were filed inactive; nearly all actives have a fitted effect of over 50% in size)
How it was run: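 Each well held 2,000 PGC/ERR cells, pre-incubated six hours (37 C, 5% CO2). Test substances in DMSO were added by pin tool and left for 18 h at 37 C before luciferase detection by One-Glo.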

[9] = qHTS assay to identify small molecule agonists of the estrogen related receptor signaling pathway with the pleiotropic PPARgamma coactivator (PGC) from Tox21 10K library (AID 1224842); note: nearly all actives have a fitted effect of over 15% in size
How it was run: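 PGC/ERR reporter cells (NTP line) were seeded 2,000 per well, rested 6 h at 37 C/5% CO2, then pin-dosed with compounds in DMSO for 18 h at 37 C; luciferase read by One-Glo luminescence after 30 min at room temperature.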
% is set by controls: 0 for no effect and ±100 for the full control effect.

CC(C)CCCC(C)(C)O
inactive: Potency [1] | Potency [2] | Potency [3] | outcome [4] | Potency [5] | outcome [6]

O=C1CC(c2ccc(Cl)cc2)CC(=O)N1
inactive: Potency [1] | Potency [2] | Potency [3] | outcome [4] | Potency [5] | outcome [6]

O=C(O)c1cc(Br)c(O)c(Br)c1
inactive: Potency [1] | Potency [2] | Potency [3] | Potency [7] | outcome [6] | Potency [8] | outcome [9]

CC(C)C[C@H](NC(=O)CNC(=O)[C@H](Cc1ccc(O)cc1)NC(=O)[C@H](CO)NC(=O)[C@H](Cc1c[nH]c2ccccc12)NC(=O)[C@H](Cc1cnc[nH]1)NC(=O)[C@@H]1CCC(=O)N1)C(=O)N[C@@H](CCCN=C(N)N)C(=O)N1CCC[C@H]1C(=O)NCC(N)=O (stereo in doubt)
inactive: Potency [1] | Potency [2] | outcome [4] | Potency [5] | outcome [6]

O=C1CCCC(=O)O1
inactive: Potency [1] | Potency [2] | Potency [3] | outcome [4] | Potency [5] | outcome [6]

CCCCCCCCOS(=O)(=O)O
inactive: Potency [1] | Potency [2] | Potency [3] | outcome [4] | Potency [5] | outcome [6] | Potency [8] | outcome [9]

C=C(C)C(=O)OCCOP(=O)(O)OCCOC(=O)C(=C)C
inactive: Potency [1] | Potency [2] | Potency [7] | outcome [4] | Potency [5] | outcome [6] | Potency [8] | outcome [9]

C[Si](C)=O
inactive: viability change, negative = cytotoxic [1] 2.07% [at 8.39 µM] | activity change, negative = inhibition [2] 5.26% [at 10.5 µM] | viability change, negative = cytotoxic [3] 2.34% [at 8.39 µM] | activity, negative = inhibition [4] -3.72% [at 8.39 µM] | activation [5] -0.11% [at 8.39 µM] | viability change, negative = cytotoxic [6] 10.2% [at 8.39 µM] | activity, negative = inhibition [8] -4.65% [at 8.39 µM] | activation [9] -1.46% [at 8.39 µM]

Nc1ccc(S(=O)(=O)Nc2ccc(Cl)nn2)cc1
inactive: Potency [1] | Potency [2] | Potency [7] | outcome [4] | Potency [5] | outcome [6] | Potency [8] | outcome [9]

CC(C)NCC(O)COc1ccc(COCCOC(C)C)cc1 (stereo unspecified)
inactive: Potency [1] | Potency [2] | Potency [7] | outcome [4] | Potency [5] | outcome [6]

OCCN(CCO)c1cccc(Cl)c1
inactive: Potency [1] | Potency [2] | Potency [3] | outcome [4] | Potency [5] | outcome [6]

COc1ccc(S(=O)(=O)N2c3ccc(Cl)cc3[C@@](O)(c3ccccc3Cl)[C@H]2C(=O)N2CCC[C@@H]2C(N)=O)cc1OC
inactive: Potency [1] | Potency [2] | Potency [7] | outcome [6]

CCCCN
inactive: Potency [1] | Potency [2] | Potency [3] | outcome [4] | Potency [5] | outcome [6] | Potency [8] | outcome [9]

BrCCCCCBr
inactive: Potency [1] | Potency [2] | Potency [7] | outcome [4] | Potency [5] | outcome [6] | Potency [8] | outcome [9]

CC(C)CC(=O)O
inactive: Potency [1] | Potency [2] | Potency [3] | Potency [7] | outcome [6] | outcome [9]

O=C1O[C@@H]2[C@@H](O)[C@H](O)O[C@@H]2[C@H]1O
inactive: Potency [1] | Potency [2] | Potency [7] | outcome [4] | Potency [5] | outcome [6] | Potency [8] | outcome [9]

CC(=O)Nc1ccc(S(=O)(=O)Nc2ccc([N+](=O)[O-])cc2)cc1
inactive: Potency [2] | outcome [4] | Potency [5]
active: Potency [1] 23.7 µM

c1ccc2nccnc2c1
inactive: Potency [1] | Potency [2] | Potency [3] | outcome [4] | Potency [5] | outcome [6]

CC(C)OC(=O)CCCCC(=O)OC(C)C
inactive: Potency [1] | Potency [2] | Potency [3] | outcome [6]

Oc1cn2c(n1)Nc1ccc(Cl)c(Cl)c1C2
inactive: viability change, negative = cytotoxic [1] 0.934% [at 19 µM] | activity change, negative = inhibition [2] 0.455% [at 23.6 µM] | viability change, negative = cytotoxic [3] -4.95% [at 19 µM] | activity, negative = inhibition [4] 39.2% [at 19 µM] | activation [5] 5.1% [at 19 µM] | viability change, negative = cytotoxic [6] 5.01% [at 19 µM]

CN(CCOc1ccc(NS(C)(=O)=O)cc1)CCc1ccc(NS(C)(=O)=O)cc1
inactive: Potency [1] | Potency [2] | Potency [3] | Potency [7] | outcome [6]

CCCC(=O)C(C)=O
inactive: Potency [1] | Potency [2] | Potency [3] | outcome [4] | Potency [5] | outcome [6] | Potency [8] | outcome [9]

OCCCCC(O)CO (stereo unspecified)
inactive: Potency [1] | Potency [2] | Potency [3] | Potency [7] | outcome [6] | Potency [8] | outcome [9]

O=C1c2ccccc2C(=O)N1CCl
inactive: Potency [1] | Potency [2] | Potency [3] | outcome [4] | Potency [5] | outcome [6] | Potency [8] | outcome [9]

O=C(CS(=O)Cc1ccco1)NC/C=C\COc1cc(CN2CCCCC2)ccn1 (stereo unspecified)
inactive: Potency [1] | Potency [2] | outcome [4] | Potency [5] | outcome [6] | Potency [8] | outcome [9]

CC(C)CC(C)CC(C)CC(C)COC(=O)c1ccccc1C(=O)OCC(C)CC(C)CC(C)CC(C)C (stereo unspecified)
inactive: Potency [1] | Potency [2] | Potency [3] | Potency [7] | outcome [6] | Potency [8] | outcome [9]

CC/C=C\CC1=C(C)CCC1=O
inactive: Potency [1] | Potency [2] | Potency [7] | outcome [4] | Potency [5] | outcome [6] | Potency [8] | outcome [9]

CCc1ccc(C=O)cc1
inactive: Potency [1] | Potency [2] | Potency [3] | outcome [4] | Potency [5] | outcome [6] | Potency [8] | outcome [9]

CC(=O)NCCCCCC(=O)O
inactive: Potency [1] | Potency [2] | Potency [7] | outcome [4] | Potency [5] | outcome [6]

CCOc1cc(NC(C)=O)ccc1C(=O)OC
inactive: Potency [1] | Potency [2] | Potency [7] | outcome [4] | Potency [5] | outcome [6] | Potency [8] | outcome [9]

CCOC(=O)c1ccc(OC(=O)CCCCCN=C(N)N)cc1
inactive: Potency [1] | Potency [3] | Potency [7] | outcome [4] | outcome [6]

CC(C)=CCOC(=O)c1ccccc1
inactive: Potency [1] | Potency [3] | Potency [7] | outcome [6] | Potency [8] | outcome [9]
